Assay type in all cases: functional
Assay [1] addresses Solute carrier family 2, facilitated glucose transporter member 1 (Homo sapiens) (UniProt P11166). The experiment in a line: ST_JUDE_LEISH: Cytotoxicity at 2uM final concentration against transgenic Leishmania Mexicana promastigotes LmGLUT1 that are glucose transport deficient and complemented with the human glucose transporter GLUT1. Activity is measured by DNA content using SYBR green in vitro.

Assay [2] concerns the target Hexose transporter 1 (Plasmodium falciparum) (UniProt O97467). The experiment in a line: ST_JUDE_LEISH: Cytotoxicity at 2uM final concentration against transgenic Leishmania Mexicana promastigotes LmPfHT that are glucose transport deficient and complemented with the Plasmodium falciparum hexose transporter. Activity is measured by DNA content using SYBR green in vitro.

Assay [3] concerns the target Glucose transporter (Leishmania mexicana) (UniProt O61059). The experiment in a line: ST_JUDE_LEISH: Cytotoxicity at 2uM final concentration against transgenic Leishmania Mexicana promastigotes LmGT2 that are glucose transport deficient and complemented with the L. Mexicana glucose transporter 2. Activity is measured by DNA content using SYBR green in vitro.

By inhibition is commonly meant the change of the read-out against control, counted positive when it falls.

Solute carrier family 2, facilitated glucose transporter member 1 (Homo sapiens), sequence (P11166 whole entry): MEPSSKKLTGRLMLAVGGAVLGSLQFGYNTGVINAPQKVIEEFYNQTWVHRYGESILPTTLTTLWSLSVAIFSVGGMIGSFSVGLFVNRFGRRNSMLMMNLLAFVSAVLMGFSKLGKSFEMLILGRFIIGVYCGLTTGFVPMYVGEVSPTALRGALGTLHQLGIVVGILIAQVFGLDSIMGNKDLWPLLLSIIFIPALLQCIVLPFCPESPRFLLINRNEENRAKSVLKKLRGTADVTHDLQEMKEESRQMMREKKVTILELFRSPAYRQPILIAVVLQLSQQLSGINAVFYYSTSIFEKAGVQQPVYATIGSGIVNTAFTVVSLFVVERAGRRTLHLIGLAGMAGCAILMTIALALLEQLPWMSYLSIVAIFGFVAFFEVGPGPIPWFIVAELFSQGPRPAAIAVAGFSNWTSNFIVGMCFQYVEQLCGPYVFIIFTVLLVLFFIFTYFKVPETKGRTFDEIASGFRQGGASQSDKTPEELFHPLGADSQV

Turning to `Cc1cccc2nc(-c3ccc(-c4ccc(CN5CCC(CO)CC5)cc4)s3)[nH]c12`, the inhibition in assay [1] was found to be 3.72%; in assay [2], 2.43%; in assay [3], 0.87%.

Regarding `COc1ccc(C2c3ccccc3-c3nc(N)nc(N)c3C2C)cc1` (stereo unspecified), the inhibition in assay [1] was 3.13%; in assay [2], 3.19%; in assay [3] it was 0.31%.

As to `Cc1ccc(-c2nc3ccccc3o2)cc1NCc1cc(Cc2ccccc2)ccc1O`, the inhibition was -0.71% in assay [1], -0.23% in assay [2] and -0.6% in assay [3].

With `CC(C)COc1ccc(Cl)cc1Cc1nc(-c2nc3ccc(CN4CCCC4)cc3[nH]2)co1`, the figures for the inhibition in assay [1], in assay [2] and in assay [3] were 2.58%, 3.58% and 3.07%, respectively.

With `Cc1cccc2c(/C=C/C(=O)NC3CCC(CCN4CCc5ccc(C#N)cc5CC4)CC3)c[nH]c12` (stereo unspecified), the inhibition worked out at 10.1% in assay [1], 8.44% in assay [2] and 7.58% in assay [3].

Turning to `Cn1c(N)c(C(=O)CSc2ncc(-c3ccc(F)cc3)n2Cc2ccccc2)c(=O)n(C)c1=O`, the values for the inhibition in assay [1], in assay [2] and in assay [3] were 2.53%, 1.62% and 3.15%, respectively.

For `Clc1ccc(OCc2ccccc2)c(Cc2ccc(-c3nc4cnccc4[nH]3)o2)c1`, the inhibition was 0.59% in assay [1], 2.01% in assay [2] and 0.25% in assay [3].

With `OC(CNCCCCCCNCC(O)c1ccc(Cl)c(Cl)c1)c1ccc(Cl)c(Cl)c1` (stereo unspecified), the results for the inhibition in assay [1], in assay [2] and in assay [3] were 3.81%, 4.69% and 3.55%, respectively.

Turning to `CCS(=O)(=O)c1ccc(OC)c(Nc2nccc(-c3c(-c4cccc(NC(=O)c5c(F)cccc5F)c4)nn4ncccc34)n2)c1`, the results for the inhibition in assay [1], in assay [2] and in assay [3] were 6.13%, 3.41% and 2.02%, respectively.

`COCCNC(=O)C(CNC(=O)c1ccc2c(c1)OCO2)NC(=O)c1ccc(-c2ccccc2)cc1` (stereo unspecified): the inhibition stood at 3.8% in assay [1], 0.37% in assay [2] and 0.64% in assay [3].

Take `COc1cc(Cc2cnc3nc(N)nc(N)c3c2C)cc(OC)c1OC`: the figures for the inhibition in assay [1], in assay [2] and in assay [3] were 1.29%, 1.49% and 1.69%, respectively.

In the case of `Cc1ccc2[nH]c(-c3ccccc3Nc3ccnc4cc(-c5nccs5)ccc34)nc2c1`, the inhibition in assay [1] stood at 1.04%; in assay [2] it was 4.44%; in assay [3] it was 1.35%.

With `CN1CCCN(Cc2cccc(-c3ccc(NS(=O)(=O)c4cccc5cccnc45)cc3)c2)CC1`, the inhibition in assay [1] was 1.84%; in assay [2] it was 1.21%; in assay [3], -3.11%.

In the case of `COc1ccc2nccc([C@@H](O)CN3CCC(NC(=O)/C=C/c4ccc5cc(C)[nH]c5c4)CC3)c2c1`, the inhibition in assay [1] is 3.96%; in assay [2], 3.03%; in assay [3] it was 1.91%.

On to `CC(C)COc1ccc(C(O)C(CN2CCCCC2)c2ccccc2)cc1` (stereo unspecified), for which the results for the inhibition in assay [1], in assay [2] and in assay [3] were 5.44%, 1.93% and 3.27%, respectively.

Turning to `COc1ccc2nccc([C@@H](O)CN3CCC(NC(=O)C(=Cc4ccc(Cl)cc4Cl)c4ccc(-c5ccccc5)cc4)CC3)c2c1`, the values for the inhibition in assay [1], in assay [2] and in assay [3] were 6.27%, 4.58% and 4.7%, respectively.

For `O=c1cc(NCCCNCc2cc3ccc(Br)cc3s2)[nH]c2ccccc12`, the results for the inhibition in assay [1], in assay [2] and in assay [3] were -0.97%, -0.27% and 0.6%, respectively.

As for `O=C(/C=C/c1ccc(Cl)c(Cl)c1)N1CCC(CN2CCC(c3c[nH]c4cnccc34)CC2)CC1`, the inhibition in assay [1] turned out to be 4.52%; in assay [2], 3.14%; in assay [3], 4.67%.

On to `CC(=O)Nc1csc(-c2cnc(/C=C(\C)C[C@@H]3OC[C@H](C[C@@H]4O[C@H]4[C@@H](C)[C@H](C)O)[C@@H](O)[C@H]3O)o2)c1`, for which the inhibition in assay [1] is 3.6%; in assay [2], 4.42%; in assay [3] it was 2.39%.

For `CCOC(=O)N1CCN(CCCCNc2c3ccc(Cl)cc3nc3ccc(OC)cc23)CC1`, the inhibition in assay [1] worked out at 10.8%; in assay [2] it was 9.69%; in assay [3] it was 7.38%.

Turning to `COc1ccc(C(=O)CCC(=O)N(Cc2ccc(-c3ccc(CNCCc4ccc(S(C)(=O)=O)cc4)cn3)cc2)C2CC3CCC2C3)cc1F` (stereo unspecified), the results for the inhibition in assay [1], in assay [2] and in assay [3] were 12.7%, 9.69% and 8.16%, respectively.

As for `COc1ccc(NC(=O)[C@H](CC(C)C)Nc2cc(C)nc(NCc3ccccc3C)n2)cc1`, the inhibition in assay [1] worked out at 1.76%; in assay [2], 2.18%; in assay [3], 0.33%.

Regarding `CCCCOc1cc2ncc(C(=O)OCC)c(O)c2cc1OCCCC`, the inhibition in assay [1] was 0.09%; in assay [2] it was 0.46%; in assay [3] it was -3.15%.

In the case of `Nc1nc(-c2ccc3c(Nc4ccc(F)c(Cl)c4)ccnc3c2)cs1`, the inhibition is 3.22% in assay [1], 4.08% in assay [2] and 3.86% in assay [3].

For `O=C(c1ccc(Cl)cc1)C1CCN(CCCOc2ccc3c(c2)CCNCC3)CC1`, the results for the inhibition in assay [1], in assay [2] and in assay [3] were 1.04%, 4.76% and 0.17%, respectively.

Consider `c1ccc(CN2CCN(CCNc3c4ccccc4nc4ccccc34)CC2)cc1`, for which the results for the inhibition in assay [1], in assay [2] and in assay [3] were 13.5%, 10.9% and 12.9%, respectively.

As for `Cc1cc2[nH]c(-c3ccc(C(=O)NCCCN4CCN(c5cccc(Cl)c5)CC4)cc3)nc2cc1Cl`, the figures for the inhibition in assay [1], in assay [2] and in assay [3] were 1.69%, 3.45% and -1.01%, respectively.

With `O=C(Nc1ccc(OC(F)(F)F)cc1)NC1CCN(c2ccnc3ccccc23)C1` (stereo unspecified), the inhibition in assay [1] came out at 3.08%; in assay [2], 2.41%; in assay [3], 3.12%.

As to `O=C(Cc1ccc(Cl)cc1)NC1CCN(c2ccnc3cc(Cl)ccc23)C1` (stereo unspecified), the inhibition in assay [1] is -0.91%; in assay [2], 0.24%; in assay [3], 0.26%.

On to `CCn1c(SCc2ccc(F)cc2)nc2sc3c(c2c1=O)CCN(C)C3`, for which the inhibition was -1.93% in assay [1], 1.32% in assay [2] and 0.64% in assay [3].

Turning to `Cc1cc(N[C@@H](Cc2ccccc2)C(=O)NC2CCCC2)nc(NCCOc2ccccc2)n1`, the results for the inhibition in assay [1], in assay [2] and in assay [3] were 1.41%, -1.48% and 2.19%, respectively.

For `CC(=O)C1=NN(c2ccc(Cl)cc2)C(c2cccs2)N1c1ccccc1` (stereo unspecified), the inhibition in assay [1] came out at 1.62%; in assay [2], 0.36%; in assay [3], 0.54%.

(Values after ChEMBL document CHEMBL3433997, “St. Jude Leishmania screening dataset” (2016).)
